# Measured values from PubChem BioAssay AID565 (University of Pittsburgh Molecular Library Screening Center, 2006).
# Out of some 65,000 compounds screened, about 1,200 (1.8%) were called active. Rule as the data show it: active = inhibition above about 50%; inactive = the rest. Many of the other results were omitted from the sample, so actives are more common in it than they were.
# Molecular target: Gag-Pol polyprotein (Human immunodeficiency virus type 1 group M subtype B (isolate HXB2)) (UniProt P04585)
# Experiment: HIV-1 RT RNase H inhibitors, primary screen, biochemical, fluorescence (AID 565)
# Conditions: RT-RNase H RNA/DNA duplex cleavage, at 10 µM, hits give high values
row,Structure (SMILES),inhibition
1,COc1cccc(NC(=O)CN(C)S(=O)(=O)c2ccc(C)cc2)c1,-3.65% (inactive)
2,Cc1ccc(C(=O)NC2CCN(C(=O)N3CCOCC3)CC2)cc1,-0.08% (inactive)
3,CCOC(=O)c1c(-n2cnnn2)sc(C)c1C,70.4% (active)
4,Cc1nc(C)c(C(=O)Nc2cccc(C)c2C)o1,52.9% (active)
5,CC(=O)N1CCN(CCN=CC2=C(O)CC(C)(C)CC2=O)CC1,-3.55% (inactive)
6,CC(C)CC(=O)N=C1SC2CS(=O)(=O)CC2N1CCc1ccccc1 (centres undefined),-0.09% (inactive)
7,Cc1cccc(NC(=O)CSc2nnc(CCCCCNC(=O)OC(C)(C)C)o2)c1C,-13.1% (inactive)
8,Cc1ccccc1OCC(=O)Nc1ccc(N2CCN(C(=O)C(C)C)CC2)c(Cl)c1,-29% (inactive)
9,CC(Sc1nncn1C)C(=O)Nc1ccccc1-c1ccccc1 (centres undefined),-1.62% (inactive)
10,Cc1ccc2c(c1)sc1ncc(NC(=O)c3ccccc3)c(=O)n12,68.4% (active)
11,COCCCNC(=O)Cn1cc(C(=O)C2CC2)c2ccccc21,-5.05% (inactive)
12,COC(=O)C1=C(C)NC2=C(C(=O)c3ccccc32)C1c1ccc(-c2ccc(C(=O)O)cc2)o1 (centres undefined),81.9% (active)
13,COC(=O)C1=C(C)NC(=O)NC1/C=C/c1ccccc1 (centres undefined),-63.7% (inactive)
14,O=c1c2ccccc2nc(CSc2nnnn2-c2ccccc2)n1-c1ccccc1,52% (active)
15,CCCCCCn1c(SCC(=O)c2ccccc2)nc2c1c(=O)[nH]c(=O)n2C,54.7% (active)
16,CCC1(C)N(O)C(C)(C)C(c2ccc(OC)cc2)=[N+]1[O-] (centres undefined),-6.14% (inactive)
17,c1ccc2cc(OCCN3CCCC3)ccc2c1,-14.7% (inactive)
18,COC(=O)C1=C(C)OC(N)=C(C#N)C1c1cc(OC)ccc1OC (centres undefined),-6.95% (inactive)
19,COc1ccc(OCCCC(=O)Nc2nnc(C3CCCO3)s2)cc1 (centres undefined),8.11% (inactive)
20,c1coc(-c2nc3nc4ccccc4n3nc2-c2ccco2)c1,-3.81% (inactive)
21,Brc1ccc(Nc2c3c(nc4ncnn24)CCC3)cc1,-1.42% (inactive)
22,Cc1ccc(C)n1-c1ccncc1,-2.45% (inactive)
23,CCOC(=O)c1c(NC(=O)c2cccs2)sc(C)c1C,-2.71% (inactive)
24,CCOc1cc(S(=O)(=O)NCc2ccc3c(c2)OCO3)ccc1F,-4.32% (inactive)
25,CCOC(=O)c1ccn(-c2nc(-c3ccco3)cc(C(F)(F)F)n2)n1,-4.86% (inactive)
26,CCCSc1nc2c(c(=O)[nH]c(=O)n2C)n1CCc1ccccc1,-11.9% (inactive)

row,Structure (SMILES),inhibition
1,Cc1nn2c3ccccc3nc2n(C)c1=O,-8.5% (inactive)
2,CCOc1ccc(Cn2c(SCCCCC#N)nc3c2c(=O)n(C)c(=O)n3C)cc1OCC,29.2% (inactive)
3,COc1ccccc1Cn1c(=S)[nH]c2cc(C(=O)N3CCN(C)CC3)ccc2c1=O,-5.95% (inactive)
4,COc1ccc(OCCCON2C(=O)c3ccccc3C2=O)cc1,-68.1% (inactive)
5,COc1ccc(CCn2c(=N)c(C(=O)NCc3ccco3)cc3c(=O)n4cccc(C)c4nc32)cc1,64.2% (active)
6,CC(=O)CCS(=O)(=O)c1ccc(C)c(C)c1,-10.6% (inactive)
7,O=C(CN1CCOCC1)Nc1c(-c2ccccc2)c2cc(Br)ccc2[nH]c1=O,9.93% (inactive)
8,CC(C)CCNC(=O)C1CCCN(S(=O)(=O)c2ccc(F)cc2)C1 (centres undefined),-4.63% (inactive)
9,CCCc1nc2ccccc2c(=O)n1/N=C/c1ccc(O)c(O)c1,88.4% (active)
10,N#CC(=C1SC=CS1)c1nc(-c2ccccc2)cs1,55.1% (active)
11,CCCCCOC(=O)NCCOC(=O)Nc1ccc(C(=O)OCC)cc1,-14% (inactive)
12,Nc1scc(-c2ccncc2)c1Cl,-13.4% (inactive)
13,CC(=O)Nc1ccc(-c2nn3c(C)nnc3s2)cc1C,-4.83% (inactive)
14,CC12CCC(C(=O)N(CCC#N)CCC#N)(CC1=O)C2(C)C (centres undefined),-5.03% (inactive)
15,CCOC(=O)Cn1c(CN(Cc2ccccc2)Cc2ccccc2)nc2c1c(=O)[nH]c(=O)n2C,-4.21% (inactive)
16,CCc1ccc2oc(=O)cc(CN3CCCCC3C)c2c1 (centres undefined),-13.3% (inactive)
17,COc1ccccc1NC(=O)c1ccc(C)s1,-6.32% (inactive)
18,CCC(=O)N(Cc1cc2cc(OC)ccc2[nH]c1=O)c1ccccc1C,-2.05% (inactive)
19,CC(Sc1nncs1)C(=O)NCc1ccc2c(c1)OCO2 (centres undefined),-19.3% (inactive)
20,CCN(CC)C(=O)CSc1nnc(-c2cccc(OC)c2)o1,-4.72% (inactive)
21,COc1ccc(CCNC(=O)c2ccc3c(c2)NC(=O)C(N2CCOCC2)S3)cc1OC (centres undefined),-10.7% (inactive)
22,FC(F)(F)c1nnc2sc(-c3ccco3)nn12,-2.16% (inactive)
23,N#Cc1c(N)sc2c1CCN(C(=O)OCc1ccccc1)C2,52% (active)
24,Cc1csc(NC(=O)CN2CCCCCC2)n1,7.02% (inactive)
25,COc1ccccc1NC(=O)CN1CCN(S(=O)(=O)c2ccc(Br)cc2)CC1,-1.95% (inactive)
26,CCOC(=O)CSc1nc2c(c(=O)n(C)c(=O)n2C)n1Cc1ccccc1F,-12.1% (inactive)

row,Structure (SMILES),inhibition
1,Cc1cc(C)nc(NC2=NCC(=O)N2c2ccc(Cl)cc2)n1,4.35% (inactive)
2,CC(=O)Oc1cccc(N2C(=O)CC(Nc3ccc(N4CCOCC4)cc3)C2=O)c1 (centres undefined),2.32% (inactive)
3,CN(c1ccccc1)c1ccc(/C=c2\s/c(=C(/C#N)C(=O)C(C)(C)C)n(Cc3ccco3)c2=O)cc1,71.8% (active)
4,CC12C(=O)N(n3cnnc3)C(=O)C1C1C=CC2C1 (centres undefined),1.01% (inactive)
5,Clc1ccc(C2CC(c3cccs3)n3ncnc3N2)cc1Cl (centres undefined),-4.72% (inactive)
6,C=C(C)Cn1c(N2CCN(CC)CC2)nc2c1c(=O)[nH]c(=O)n2C,10.6% (inactive)
7,Fc1ccc(-c2ccc(-c3nn4c(-c5ccco5)nnc4s3)o2)cc1,65.8% (active)
8,CC(=O)Nc1ccc(S(=O)(=O)N2CCN(CCCOc3cc(C)ccc3C)CC2)cc1,-8.05% (inactive)
9,O=C(Nc1ccc(Oc2ccccc2)cc1)c1ccco1,-7.33% (inactive)
10,COc1ccc(CCNc2ncnc3nc[nH]c23)cc1OC,-5.66% (inactive)
11,COC(=O)c1cccc(NC(=O)CSc2nc(C)cc(=O)[nH]2)c1,-4.06% (inactive)
12,CCOc1cccc(-c2nnc3sc(COc4ccc(OC)cc4)nn23)c1,1.27% (inactive)
13,CC(Oc1ccc(Cl)cc1)C(=O)Nc1ncccn1 (centres undefined),-1.55% (inactive)
14,COc1ccc(S(=O)(=O)NC2(C(F)(F)F)N=C3SCCN3C2=O)cc1 (centres undefined),-21.6% (inactive)
15,CCc1ccccc1NC(=O)CSc1nnc([C@@H](NC(=O)OC(C)(C)C)C(C)C)o1,-2.47% (inactive)
16,CCC(=O)NC(=Nc1nc2ccccc2s1)NC(=O)CC,-21.2% (inactive)
17,CCOc1cc(NC(=O)c2ccco2)c(OCC)cc1NC(=O)COc1ccccc1,52.4% (active)
18,N#Cc1ccc(COC(=O)Cn2nnc(-c3ccccc3)n2)cc1,-12.9% (inactive)
19,Cc1cnc(NC(=O)CSc2nnc(-c3ccc(Cl)cc3Cl)n2N)s1,70.1% (active)
20,COc1cc(C(=O)Nc2nccs2)cc(OC)c1OC,-12.7% (inactive)
21,COc1ccc(CN2C(=O)CN=C2Nc2ccc(C)cc2C)cc1,-7.04% (inactive)
22,Clc1ccccc1CSc1nnc(-c2ccco2)c(-c2ccco2)n1,55.3% (active)
23,O=C(CN1C(=O)CCC1=O)Nc1ccc(S(=O)(=O)N2CCOCC2)cc1,-11.6% (inactive)
24,Cc1nn(-c2ccccc2)c(C)c1C(=O)OCC(=O)NC(=O)NC1CCCCC1,7.28% (inactive)
25,COc1ccccc1NC(=O)C1=C(C)NC2=C(C(=O)CCC2)C1c1ccc(C)o1 (centres undefined),-19.4% (inactive)
26,COC(=O)c1cc(S(=O)(=O)NC2CCN(Cc3ccccc3)CC2)cn1C,-1.44% (inactive)

row,Structure (SMILES),inhibition
1,O=C(O)c1cccc2c1C(=O)N(C1CCCCC1)C2,-4.3% (inactive)
2,O=C(OCc1nnc(-c2ccccc2)o1)c1ccc2c(c1)C(=O)N(CCc1ccccc1)C2=O,16.2% (inactive)
3,COC(=O)N(c1ccc(OC)cc1)P1(=S)OCCC(C)O1 (centres undefined),94.7% (active)
4,O=C(NCCC1=CCCCC1)C1CCN(Cc2cnn(-c3ccccc3)c2-n2cccc2)CC1,-3.34% (inactive)
5,Cc1ccccc1NC(=O)Cc1nnc(SCC(=O)N2CCN(c3ccccc3)CC2)n1C,1.53% (inactive)
6,Cc1ccc(OCCCC(=O)N2CCOCC2)c(C)c1,-20.5% (inactive)
7,Cc1cc(Nc2ccccc2)n(CCC#N)n1,-2.42% (inactive)
8,Cc1cccn2c(=O)c3cc(C(=O)NCc4ccccn4)n(C)c3nc12,-10.5% (inactive)
9,O=P(O)(CP(=O)(c1ccccc1)c1ccccc1)c1ccccc1,-16.3% (inactive)
10,CCC1=[N+]([O-])C(C)(/C(C)=N\O)N(O)C1(C)C (centres undefined),50.7% (active)
11,CCOCCCNC(=O)Cc1cc(=O)[nH]c(=O)[nH]1,5.5% (inactive)
12,COc1ccc(Cc2nnc(NC(=O)Cc3cccs3)s2)cc1,70.2% (active)
13,CS(=O)(=O)N(CC(=O)N1CCN(c2cccc(Cl)c2)CC1)c1ccccc1,-9.31% (inactive)
14,COc1ccc(COC(=O)c2n[nH]c3ccccc23)cc1F,-42.8% (inactive)
15,N#C/C(=C1\CCCN1)c1nc(-c2ccccc2)cs1,-34% (inactive)
16,Cc1nc2nc(COc3ccccc3)[nH]n2c(=O)c1C,-3.44% (inactive)
17,O=C(Nc1ccc(-c2nnc(-c3ccccc3)o2)cc1)c1ccc(Br)o1,-4.57% (inactive)
18,CCOC(=O)N1CCN(CC(=O)c2ccc3c(c2)CCN3)CC1,75.5% (active)
19,O=C(CSC1=Nc2ccccc2C2=NC(c3ccccc3)C(=O)N12)NCC1CCCO1 (centres undefined),2.21% (inactive)
20,CC(C)C1N=C2c3ccccc3N=C(SCC(=O)c3ccc(O)c(O)c3)N2C1=O (centres undefined),96.1% (active)
21,CC(=O)Nc1nonc1-c1nc2ccccc2n1Cc1ccccn1,-10.2% (inactive)
22,Cc1nnc(NC(=O)CCC(=O)N2CCC(C)CC2)s1,-0.8% (inactive)
23,COc1ccc(Cl)cc1NC(=O)c1oc(C)nc1C,12.9% (inactive)
24,CCOC(=O)c1c(C)c(C(=O)NCCc2ccc(S(N)(=O)=O)cc2)c(C)n1CC,-6.32% (inactive)
25,Cc1cccc(-n2c(N)c(C(=O)N3CCN(C)CC3)sc2=S)c1,90.6% (active)
26,CN1CCc2c(sc3c2c(NCc2ccco2)nc2nnnn23)C1,1.26% (inactive)
